Out of some 3,600 compounds screened, about 100 (2.8%) were called active.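 Rule for the calls: active = inhibition above 30% at one or more concentrations, seen consistently on every test date; inconclusive = results that disagree between repeat test dates; inactive = the rest.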 Only a sample is shown.

Among the data in PubChem BioAssay AID1117362 (Southern Research Institute, 2015) are IC50 values, retold here.

This assay can be described thus: GST-antibody interaction or FRET quenching – biochemical, TR-FRET, artefact control for Vif-APOBEC3G degradation inhibitor project, dose response (AID 1117362).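 Note: biotinylated GST protein used in place of GST-Vif 1-94 and biotin-A3G peptide; detects fluorescence quenchers or blockers of GST binding to anti-GST antibody.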 The note with it: TR-FRET counter screen, biotin-GST/anti-GST signal; series mostly up to 100 µM.
A word on the IC50: it is the concentration at which inhibition is half-maximal. With `Cc1ccc(N(CC(=O)NCCSCc2ccco2)S(=O)(=O)c2ccc(F)cc2)cc1`, the IC50 result was “inactive”. Turning to `O=C(CSc1nnnn1-c1ccccc1)Nc1ncc2c(n1)CC(c1ccco1)CC2=O` (stereo not drawn), the IC50 result was “inactive”. With `CN(CCc1ccccc1)C(=O)c1ccc(NC(=O)Cc2ccc(NC(=O)C3CCN(C(=O)CCc4ccccc4)CC3)cc2)cc1`, the IC50 entry was “inactive”.

Consider `O=C(CCCCCN1C(=O)CCC1=O)Nc1ccc(Cl)c(C(F)(F)F)c1`, for which the IC50 entry is “inactive”. The value for `Cc1ccc[n+](-c2[nH]c(=O)sc2/C=N/NC(=O)c2ccccc2[O-])c1` was “inactive”; that for `Cc1noc(/C=C/c2ccco2)c1S(=O)(=O)N1CCC(C(=O)N2c3ccccc3CC2C)CC1` (stereo not drawn) was “inactive”.

As for `Cc1cc(C(=O)CCl)c(C)n1-c1c(C)n(C)n(-c2ccccc2)c1=O`, the IC50 entry was “inactive”. The value for `CC(=O)OC1COC(n2ccc3ccccc32)C(OC(C)=O)C1OC(C)=O` (stereo not drawn) was “inactive”; that for `O=C(O)/C=C/C(=O)Nc1cccnc1` was “inactive”; that for `CCOc1ccc2[nH]c(=O)c(CN(Cc3ccco3)C(=O)c3ccc(Br)cc3)cc2c1` was “inactive”. The value for `Cc1cc(C)nc(N/N=C/C2=C(N3CCOCC3)C(=C\c3ccc(Cl)cc3)/CC2)n1` was “inactive”; that for `CCOc1cc(CNc2ccc(O)cc2)ccc1OCc1ccc(Cl)cc1Cl` was “inactive”.

Regarding `CN1CCC(N(C)C(=O)COc2ccccc2-c2ccccc2)CC1`, the IC50 result is “inactive”. The value for `c1cncc(-c2csc(NCc3ccco3)n2)c1` was “inactive”; that for `O=c1oc(/C=C/c2ccco2)nc2sc3c(c12)CCC3` was “inactive”. The value for `Cc1ccc2cc(C(c3nnnn3Cc3ccccc3)N3CCc4ccccc43)c(=O)[nH]c2c1` (stereo not drawn) was “inactive”; that for `COc1ccc2ccccc2c1C1CC(=O)N2CN(Cc3ccco3)CSC2=C1C#N` (stereo not drawn) was “inactive”. For `O=C(c1ccco1)N1CCN(C(c2ccccn2)c2nnnn2C2CCCC2)CC1` (stereo not drawn), the IC50 entry is “inactive”.

For the compound `Cc1ccc(-n2c(C)cc(C(=O)OCC(=O)N(CC(C)C)C3CCS(=O)(=O)C3)c2C)cc1` (stereo not drawn), the IC50 entry was “inactive”. The value for `O=C(NCCc1c[nH]c2ccccc12)c1ccc(S(=O)(=O)NCc2ccco2)cc1` was “inactive”; that for `Cc1cc(C(=O)CSc2nc3ccccc3c(=O)[nH]2)c(C)n1C` was “inactive”. The value for `CC1=C(C#N)C(=O)N(C)C(C)(C)C1` was “inactive”. Under `O=C(NC1CCCC1)C(c1ccco1)N(Cc1ccccc1)C(=O)c1csnn1` (stereo not drawn) stands “inactive”; under `c1ccc2c(c1)CCCN2Cc1nnc2n1CCCCC2`, “inactive”. Regarding `CCOC(=O)Cn1nnnc1C(C(C)C)N(Cc1cc2c(C)cc(C)cc2[nH]c1=O)C1CCCC1` (stereo not drawn), the IC50 result is “inactive”. The value for `CCNc1ccc(Br)cc(C(=O)/C=C/c2ccc3c(c2)OCO3)c1=O` was “inactive”; that for `COc1ccccc1/C=C(/CC(=O)NCc1ccccc1)c1nc2ccccc2s1` was “inactive”. Take `Cc1cc(NC(=O)CCNS(=O)(=O)c2cc(Br)cnc2N)ccc1Br`: the IC50 entry was “inactive”. With `Cn1cccc1C(=O)NC(=O)COC(=O)CC12CC3CC(CC(Br)(C3)C1)C2`, the IC50 entry is “inactive”.

As for `Cc1cc2ccccc2n1CCNC(=O)C1CCCCC1`, the IC50 entry is “inactive”. Under `O=C(Nc1ccccc1N1CCCC1)c1ccc(Br)o1` stands “inactive”; under `C/C(=N\Nc1ccc(Cl)c(C(=O)O)c1)c1ccc[nH]1`, “inactive”; under `CC1(C)CCCN(C(=O)c2coc(=O)c(Br)c2)C1`, “inactive”. Under `CCC(c1nnnn1Cc1ccco1)N(Cc1ccccc1OC)Cc1cc2cc(C)ccc2[nH]c1=O` (stereo not drawn) stands “inactive”; under `CCCN1C(=O)S/C(=C\c2ccc(N3CCOCC3)cc2C)C1=O`, “inactive”. Under `CCOc1cccc(CNCCNC(=O)c2nonc2N)c1` stands “inactive”; under `CC(/C=N/n1c(-c2ccncc2)n[nH]c1=S)=C\c1ccco1`, “inactive”; under `COc1ccc2[nH]c(=O)c(CN(Cc3ccco3)C(c3nnnn3Cc3ccccc3)C(C)C)cc2c1` (stereo not drawn), “inactive”.

Regarding `O=C(CCN1C(=O)/C(=C/c2cccs2)SC1=S)NC1=NCCS1`, the IC50 result is “inactive”. For the compound `CCOC(=O)Cc1cc(=O)n2[nH]c(C)cc2n1`, the IC50 entry is “inactive”. Take `O=C(O)C1Nc2c(C(=O)N3CCOCC3)cccc2C2C=CCC12` (stereo not drawn): the IC50 entry is “inactive”.

With `COc1ccccc1NC(=O)CSc1nnc(Cc2cc(=O)[nH]c(=O)[nH]2)n1-c1ccccc1`, the IC50 result is “inactive”.

For the compound `Cc1ccc(NC(=O)CN(C)C(=O)c2cccc(-n3cccc3)c2)cc1`, the IC50 result is “inactive”. Take `CCOC(=O)C1=C(c2ccccc2)N=c2s/c(=C\c3ccco3)c(=O)n2C1c1cccs1` (stereo not drawn): the IC50 result is “inactive”. With `CSc1nc(NCCOCCO)c2sc3nc(-c4ccco4)c4c(c3c2n1)CCC4`, the IC50 entry was “inactive”. The value for `CNc1c(C(=O)O)ccc2c1C(=O)c1ccccc1C2=O` was “inactive”. In the case of `CCOC(=O)C1=C(C)N=C2SC(C(=O)OC)=CC(=O)N2C1c1cc(OC)c(OC)c(OC)c1` (stereo not drawn), the IC50 result is “inactive”. Take `CCOc1cc(N2CCOCC2)c(OCC)cc1NS(=O)(=O)c1ccc(Cl)s1`: the IC50 result was “inactive”.

`CCOC(=O)/C=C1\SCC(=O)N1CC(=O)NC(C)c1ccc(F)cc1` (stereo not drawn): the IC50 result is “inactive”. The value for `CCOC(=O)c1cc(NC(=O)N2CCCc3ccccc32)c(C)nc1C` was “inactive”; that for `COC(=O)Cn1c(CCC(=O)O)ccc1-c1ccccc1` was “inactive”; that for `CCOC(=O)N1CCN(C(=O)c2ccc3c(SCC(=O)O)c4c(nc3c2)CCC4)CC1` was “inactive”. As for `CSc1nc(N(CCO)CCO)c2sc3nc(-c4ccco4)c4c(c3c2n1)CCC4`, the IC50 result is “inactive”. The value for `COc1ccc(-n2c(C)cc(C(=O)CSc3nn4c(=O)c(C(C)(C)C)nnc4s3)c2C)cc1` was “inactive”; that for `CC(C)OC(=O)c1cccc(C(=O)O)n1` was “inactive”; that for `COc1ccc(S(=O)(=O)Cc2ccc(C(=O)N3CCN(c4ccccc4)CC3)o2)cc1` was “inactive”.

As for `COc1cccc(C2C(C#N)=C(N)OC3=C2C(=O)CC(c2ccco2)C3)c1OCc1ccc(F)cc1` (stereo not drawn), the IC50 entry was “inactive”. Under `COc1ccc(-c2ccc(C#N)c(SCC(=O)Nc3sc4c(c3C#N)CCC4)n2)cc1OC` stands “inactive”; under `Cc1cc(C(=O)O)ccc1-n1c(C)ccc1C`, “inactive”. For `O=P(O)(CN1CCCCCC1)CN1CCCCCC1`, the IC50 entry was “inactive”.

As for `CCOc1ccc(-c2nnn(CC(=O)c3ccc4c(c3)OCCO4)n2)cc1OCC`, the IC50 entry was “inactive”.

On to `COc1ccc(CCNC(=O)CN2CCCc3ccccc32)cc1OC`, for which the IC50 entry is “inactive”. Under `CNC(=O)c1ccccc1NC(=O)c1ccc(C)c(S(=O)(=O)N2CCCCC2)c1` stands “inactive”; under `COCCNC(=O)c1ccc(CS(=O)(=O)c2c(Cl)cccc2Cl)o1`, “inactive”. Under `COc1ccc(-c2nc3oc4cc(OC)ccc4c(=O)c3c(=O)n2Cc2ccco2)cc1` stands “inactive”; under `COc1ccccc1C1C=C(c2ccc(C)cc2)Nc2nnnn21` (stereo not drawn), “inactive”; under `O=C(COC(=O)c1c2c(nc3ccccc13)/C(=C\c1ccco1)CC2)NC1CCCC1`, “inactive”. `Cc1cc(S(=O)(=O)N(Cc2ccccn2)Cc2ccco2)ccc1-n1cnnn1`: the IC50 result was “inactive”.
